Sampled rows, rich in hits. Any-hit rate of the full collection: about 22%.
CYP2C19 act: human CYP2C19 activators, primary screen, biochemical, luminescence; recombinant CYP2C19, luciferin-H EGE luminescence; active compounds read high; 0 = fully inhibited enzyme, 1 = untreated enzyme; activation factor at 5 µM; AID 1025, 2008; Cytochrome P450 2C19 (Homo sapiens), P33261; 96,000 tested, under 10 active;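 active = activation factor of at least 2 at 5 µM in the primary screen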
Target sequence (P33261 whole entry, looked up): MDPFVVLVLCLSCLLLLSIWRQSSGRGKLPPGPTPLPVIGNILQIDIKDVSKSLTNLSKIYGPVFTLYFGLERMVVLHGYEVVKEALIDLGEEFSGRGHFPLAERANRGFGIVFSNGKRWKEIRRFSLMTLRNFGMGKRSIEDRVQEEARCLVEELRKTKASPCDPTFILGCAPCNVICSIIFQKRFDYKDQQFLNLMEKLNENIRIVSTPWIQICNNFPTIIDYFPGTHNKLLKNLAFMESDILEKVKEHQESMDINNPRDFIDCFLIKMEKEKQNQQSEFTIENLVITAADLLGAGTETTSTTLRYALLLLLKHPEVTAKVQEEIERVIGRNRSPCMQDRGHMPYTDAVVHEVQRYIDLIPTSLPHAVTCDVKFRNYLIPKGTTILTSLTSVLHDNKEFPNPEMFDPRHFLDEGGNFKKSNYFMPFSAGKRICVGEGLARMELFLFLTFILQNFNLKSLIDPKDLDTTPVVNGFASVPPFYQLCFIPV
CYP2C19 inhib: blockers of cytochrome P450 2C19 activity – biochemical, luminescence, ADME assay, primary screen; inhibition, % at 5 µM; 96,000 tested, 21% active; CYP2C19 Supersomes, luciferin-H EGE luminescence, 30 min;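 active = CYP2C19 inhibition above a set limit at 5 µM in the primary screen, cut at about 50% in these data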
Measles CPE: compounds protecting cells from measles virus cytopathic effect, primary screen, measles RdRp inhibitor project, single point, MLSMR library, absorbance. Measles virus-infected cells, CPE protection. protection (pct of control), % at 4 µM. 140,000 tested, 1.5% active. AID 841, 2007; in the data active = protection mostly above about 24%, no sharp cut-off; inactive = mostly below about 26%
CYP2C9 inh: blockers of cytochrome P450 2C9 activity – biochemical, luminescence, ADME assay, primary screen; inhibition, % at 5 µM; P11712; 96,000 tested, 20% active; AID 777, 2007; CYP2C9 Supersomes, luciferin-H conversion;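 active = blocking of liver enzyme CYP2C9 beyond about 50% at 5 µM, limit read from the data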
CYP2C9 activ: human CYP2C9 activators, primary screen, biochemical, luminescence; Cytochrome P450 2C9 (Homo sapiens), P11712; recombinant CYP2C9, luciferin-H conversion; active compounds read high; factor 1 = untreated enzyme, 0 = blocked; activation factor at 5 µM; 96,000 tested, 1.4% active;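 active = activation factor of 2 or more for CYP2C9 at a 5 µM dose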
Each line names hits and unclear results; the compound was inactive in the other large screens.

COc1cc(OC)cc(C(=O)NCc2cccnc2)c1	CYP2C19 inhib 61.8
O=C(O)CC1CCCC(c2ccccc2)C1=O (stereo not drawn)	none (no result: CYP2C19 act, CYP2C19 inhib, CYP2C9 inh, CYP2C9 activ)
O=C(c1nsnc1-c1ccccc1O)N1CCCCC1	none
CCN(CC)C(=O)C1CCCN(Cc2ccccc2F)C1 (stereo not drawn)	none
Cn1c(Cn2cnc3ccccc32)nc2ccccc21	none
COc1ccc(S(=O)(=O)Cc2ccc(C(=O)NCCCN3CCc4ccccc4C3)o2)cc1	CYP2C9 inh 88
COc1ccc(N=c2sc3ccccc3n2C)cc1	CYP2C19 inhib 51
COC(=O)c1cc(OC)c(OC)cc1NC(=S)N1CCN(C)CC1	CYP2C19 inhib 65
O=c1[nH]c(=S)c2c(n1-c1ccccc1)CCC2	none
CCOC(=O)c1nnn(-c2nonc2N)c1CN(C)Cc1ccccc1	CYP2C9 inh 83
Cc1nn(C)c(C(=O)N/N=C/c2ccc(Br)cc2)c1Cl	none (no result: CYP2C19 act, CYP2C19 inhib, CYP2C9 inh, CYP2C9 activ)
Cc1cc(C)n(CC(O)COc2cccc(OCC(O)Cn3nc(C)cc3C)c2)n1 (stereo not drawn)	none
CCc1cccc(C)c1NC(=O)CSc1nc2ccc(N3C(=O)c4ccccc4C3=O)cc2s1	CYP2C9 inh 51.1
CCc1nnc(NCn2nc(C)cc2C)s1	none
COC(=O)CNS(=O)(=O)c1ccc(C)cc1	none
CCOC(=O)c1cc2sc(C)cc2n1CC(=O)N1CCc2ccccc21	none
CCCC(=O)Nc1ccc(C(=O)N/N=C/c2cccnc2)cc1	none
Cn1cc(C(=O)c2ccc(Cl)cc2Cl)cc1C(=O)N/N=C(\N)COc1ccc(Cl)cc1Cl	CYP2C9 inh 86
CN(C)c1ccc(NC(=O)CSc2nc3c(c(=O)[nH]2)CCCC3)cc1	none
CCOC(=O)c1[nH]c2ccc(OC)cc2c1NC(=O)C(C)N1CCC2(CC1)OCCO2 (stereo not drawn)	CYP2C19 inhib 70, CYP2C9 inh 71
O=C(CCCc1ccccc1)N1CCc2ccccc21	CYP2C19 inhib 78, CYP2C9 inh 59
O=C(c1ccc(F)cc1)N1CCN(c2ncccn2)CC1	CYP2C19 inhib 53
COc1c(S(=O)(=O)N2CCN(c3ccc(F)cc3)CC2)ccc(Cl)c1Cl	CYP2C19 inhib 61
COc1ccc(C)c(S(=O)(=O)Nc2ccc(OCC(=O)O)cc2)c1	none
CSCCOC(=O)c1[nH]c2c(c1C)C(=O)CC(c1ccco1)C2 (stereo not drawn)	CYP2C9 inh 52
Cc1ccc(-c2nnn(CCC(=O)NC(C)(C)C)n2)cc1	none (no result: CYP2C19 act, CYP2C19 inhib, CYP2C9 inh, CYP2C9 activ)
Cc1onc(-c2ccccc2Cl)c1C(=O)Nc1ccc(N2CCOCC2)cc1	none
CC(=O)Nc1ccc(S(=O)(=O)/N=C2\SCCN2S(=O)(=O)c2ccc(NC(C)=O)cc2)cc1	none (no result: CYP2C19 act, CYP2C19 inhib, CYP2C9 inh, CYP2C9 activ)
O=C(c1c(F)cccc1F)N1CCC(O)(c2cccnc2)CC1	none
Cc1cc(C)c2cc(C#N)c(NCCOC(=O)c3ccccc3C)nc2c1	CYP2C19 inhib 62, CYP2C9 inh 68
CC1CCCCC1NS(=O)(=O)c1ccc(-n2cnnn2)cc1 (stereo not drawn)	CYP2C19 inhib 88
Cc1nc2ccc(S(=O)(=O)Nc3cc(-c4nc5cccnc5s4)ccc3C)cc2s1	none (no result: CYP2C19 act, CYP2C19 inhib, CYP2C9 inh, CYP2C9 activ)
O=C(Cc1ccccc1)Nc1ccccc1CO	none
COn1c(SC(C)C)nc2ccccc2c1=O	none
Cn1c(C(C(=O)NCC2CCCO2)N(CCc2ccccc2)C(=O)Cn2nnc3ccccc32)nc2ccccc21 (stereo not drawn)	none (no result: CYP2C19 act, CYP2C19 inhib, CYP2C9 inh, CYP2C9 activ)
Cc1ccc(Nc2nc(C(=O)N3CCC(C(=O)N4CCN(C)CC4)CC3)cs2)cc1	CYP2C19 inhib 77
COc1cccc(C2CC(c3ccccc3Cl)n3nc(N)nc3N2)c1 (stereo not drawn)	CYP2C19 inhib 85
Cc1nc2c(c(=O)n1CCC(C)C)c1nc3ccccc3nc1n2Cc1ccc2c(c1)OCO2	CYP2C9 inh 58.2 (no result: Measles CPE)
Fc1ccccc1CSc1nnc(Cn2cnc3ccccc32)n1-c1ccccc1	CYP2C19 inhib 83.3
O=C(NCc1ccco1)c1ccc2nc3sc4c(c3c(=O)n2c1)CCCC4	none
COC(=O)C(NS(C)(=O)=O)(c1c(C)[nH]c2ccccc12)C(F)(F)F (stereo not drawn)	CYP2C19 inhib 63.5 (no result: Measles CPE)
CCOC(=O)c1ccc(N2C(=O)CC(N(C)CCc3ccc(OC)c(OC)c3)C2=O)cc1 (stereo not drawn)	CYP2C19 inhib 73, CYP2C9 inh 55
CC1(C)CC(=O)C(C(=O)/C=C/NCCc2ccccc2)C(=O)C1	CYP2C9 inh 74
COc1ccnc(NCc2cccc(C(F)(F)F)c2)c1C#N	CYP2C19 inhib 54
CC(C)(C)c1cn(-c2ccc(F)cc2)c(=S)[nH]1	CYP2C19 inhib 63
CCC(C)(C)n1nnnc1C(c1cc2cc(OC)c(OC)cc2[nH]c1=O)N1CCc2ccccc21 (stereo not drawn)	CYP2C9 inh 77
Cc1cccc(C(=O)N2CCCCCC2)c1	CYP2C19 inhib 52
CSc1ccccc1NC(=O)CN(c1ccccc1Br)S(C)(=O)=O	none (no result: CYP2C19 act, CYP2C19 inhib, CYP2C9 inh, CYP2C9 activ)
CC(=O)c1cccc(NC(=O)Nc2cccnc2)c1	none (no result: CYP2C19 act, CYP2C19 inhib, CYP2C9 inh, CYP2C9 activ)
COn1c(SC2CCCCC2)nc2ccccc2c1=O	CYP2C19 inhib 78.0, CYP2C9 inh 81.7
O=C(c1ccccc1)N1CCN(Cc2ccccc2Br)CC1	CYP2C19 inhib 98, CYP2C9 inh 76
S=c1[nH]nc(CSc2nc3ccccc3s2)n1Cc1ccccc1	none
COc1ccc(S(=O)(=O)NCCSC(C)(C)C)cc1	CYP2C19 inhib 95.9
CCCS(=O)(=O)N1CCN(c2ccccc2F)CC1	CYP2C19 inhib 68
O=C(Nc1ccccc1Sc1ccccc1)c1ccc(F)cc1	none (no result: CYP2C19 act, CYP2C19 inhib, CYP2C9 inh, CYP2C9 activ)
S=C(NCCCNC(=S)Nc1ccccc1)Nc1ccccc1	none (no result: CYP2C19 act, CYP2C19 inhib, CYP2C9 inh, CYP2C9 activ)
O=c1cc(-c2ccccc2)nc(N2CCN(Cc3ccc4c(c3)OCO4)CC2)[nH]1	none
Cc1[nH]nc2ncc(C(=O)c3cc(F)ccc3O)cc12	CYP2C19 inhib 58
N#CCC1c2ccccc2CCN1C(=O)Nc1ccc(Cl)cc1 (stereo not drawn)	CYP2C19 inhib 55
CC(C)c1cc[n+](-c2nc([O-])sc2C=O)cc1	none

From PubChem
